# Measurements published in PubChem BioAssay (NCI).
# About 83,000 compounds went through this panel and 20% of them were active in at least one assay; those are over-represented in the sample as a whole.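 For each line, cells grew in 96-well plates with the test compound present at a single concentration for 48 hours.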 Calls of active or inactive are those of the source. The calls were made as follows: active = growth percent below 10; inactive = the rest.
# Tested on: DU-145 prostate
# Assay: NCI-60 one-dose screen, 48 h (100 = growth as untreated, 0 = no growth, -100 = all killed)
# Conditions: 10 µM unless noted
row,Compound,growth
1,O=C1CCC23OC(c4ccccc4N12)C(O)C(O)C3O (centres undefined),107% (inactive)
2,N#Cc1c(NC(=O)c2cccs2)[n+]([O-])c2cc(C(F)(F)F)ccc2[n+]1[O-],114% (inactive)
3,Cc1[nH]c2ncnc(Oc3ccc(NC(=O)Nc4ccc(Cl)c(C(F)(F)F)c4)cc3)c2c1C,66.4% (inactive)
4,c1cc(CNC23CC4CC(CC(C4)C2)C3)cc(C[N+](Cc2cccc(CNC34CC5CC(CC(C5)C3)C4)c2)(Cc2cccc(CNC34CC5CC(CC(C5)C3)C4)c2)Cc2cccc(CNC34CC5CC(CC(C5)C3)C4)c2)c1 (centres undefined),-4.07% [42 µM] (active)
5,C[C@H]1[C@H](C)CC[C@]2(C(=O)OCCCC[P+](c3ccccc3)(c3ccccc3)c3ccccc3)CC[C@]3(C)C(=CC[C@@H]4[C@@]5(C)CC[C@H](OC(=O)C(Cl)Cl)C(C)(C)[C@@H]5CC[C@]43C)[C@H]12,-35.2% (active)
6,O=C(Nc1nc(-c2ccccc2)cs1)c1cc(-c2ccc(Br)cc2)nc2ccccc12,68.7% (inactive)

# Tested on: K-562 leukemia
# Assay: as above
# Conditions: 10 µM unless noted
row,Compound,growth
1,O=c1nc(-c2ccccc2)c2cc(-c3ccc(N4CCCC4)nc3)ccc2[nH]1,16.4% (inactive)
2,O=[N+]([O-])c1cccc(CN(Cc2cccc([N+](=O)[O-])c2O)c2ccccc2)c1O,60.5% (inactive)
3,Oc1ccccc1-c1nc2c3ccccc3c3ccccc3c2o1,88.1% (inactive)
4,CN(C)CCCn1c2c(c3cc(-c4ccco4)ccc3c1=O)C(=O)c1ccccc1-2,-75.1% (active)
5,COc1ccc(C2CC(c3ccc(OC)cc3O)=NN2c2ccc(S(N)(=O)=O)cc2)cc1 (centres undefined),10.8% (inactive)
6,Cc1c(Cl)cccc1NC(=O)c1sc2nc3c(cc2c1N)CCCCCC3,9.93% (active)
7,[2H]c1cc2c(c([2H])c1F)/C(=C/c1[nH]c(C)c(C(=O)NCCN(CC)CC)c1C)C(=O)N2,55.3% (inactive)
8,CC(=O)Oc1c2c(nc3c1c1ccccc1n3Cc1ccccc1)-c1ccccc1C2,78.4% (inactive)
9,C=C(C)[C@@H]1CC[C@]2(C(=O)n3ccnc3)CC[C@]3(C)[C@H](CC[C@@H]4[C@@]5(C)CCCNC(C)(C)[C@@H]5CC[C@]43C)[C@@H]12,-38.4% (active)
10,CC(C)C[C@H](C(=O)O)N(C)C(=O)[C@@H]1CCCN1C(=O)[C@H](C)OC(=O)[C@H](CCC(N)=O)NC(=O)[C@@H]1CCC(=O)N1,93.2% (inactive)
11,COC(=O)CCc1cc(O)c2c(c1)[C@@H](C(=O)OC)[C@H](c1ccc(O)c(O)c1)O2,26.2% (inactive)
12,CCCCN(CCCC)CC(CN(CC)CC)OC(=O)Nc1ccccc1 (centres undefined),76% (inactive)
13,COC(=O)CCc1n(Cc2ccc3ccccc3c2)c2ccccc2[n+]1Cc1ccc2ccccc2c1,9.25% (active)
14,COc1ccc(Nc2nc(SCC(C)C)nc(-c3ccc(F)cc3)c2C#N)cc1,19.3% (inactive)
15,CCCS(=O)(=O)Nc1ccc(F)c(C(=O)c2c[nH]c3ncc(-c4ccc(OCCCC5CCCCN5)nc4)cc23)c1F (centres undefined),30.1% (inactive)
16,CC(=O)c1ccc(NC(=O)CSc2nnc(-c3cc(-c4ccc(C)cc4)nc4ccccc34)o2)cc1,38.1% (inactive)
17,Oc1ccc(CNNc2ccnc3c(O)cccc23)c2cccnc12,9.71% (active)
18,COc1ccc(-c2cs/c(=N\N=C\c3ccc(O)cc3O)n2/N=C/c2ccc(O)cc2O)cc1,-4.98% (active)
19,c1ccc(-c2n(Cc3ccc4ccccc4n3)cc[n+]2Cc2ccc3ccccc3n2)cc1,16.9% (inactive)

row,Compound,growth
1,O=C1C(Cl)=C(NCCCN(CCCNC2=C(Cl)C(=O)c3ccccc3C2=O)C2=C(Cl)C(=O)c3ccccc3C2=O)C(=O)c2ccccc21,12.2% (inactive)
2,CCc1ccc(OCc2ccccc2C(=O)Nc2ccc3nc(C)cc(N)c3c2)cc1,-68% (active)
3,CC1CCN(CCCCCOc2ccc3oc4cc(Cl)ccc4c(=O)c3c2)CC1,5.17% (active)
4,Nc1ccccc1NS(=O)(=O)c1ccc(Cl)cc1,95.9% (inactive)
5,COc1cc(C2=NNC(c3ccc(N(C)C)cc3)C2)cc(OC)c1OC (centres undefined),-9.17% (active)
6,COc1cc(NC(=O)Nc2cnc(Nc3ccc(N4CCOCC4)cc3)nc2Oc2ccc(C(F)(F)F)cc2)cc(OC)c1,95.3% (inactive)
7,C=C(C)[C@@H]1CC[C@]2(C(=O)O)CC[C@]3(C)[C@H](CC[C@@H]4[C@@]5(C)C[C@@H](CC#Cc6ccc(Cl)cc6)C(=O)C(C)(C)[C@@H]5CC[C@]43C)[C@@H]12,28.8% (inactive)
8,Cc1cc(Nc2nc(SCc3ccc(C(=O)Nc4ccc(F)cc4N)cc3)nn3cccc23)n[nH]1,7.36% (active)
9,O=C(/C(=C/c1ccc([N+](=O)[O-])cc1)SCc1ccc(F)cc1)c1ccc(Cl)cc1,0.694% (active)
10,C#C[C@@]1(O)[C@@H](CO)O[C@@H](n2cc(Br)c3c(N)ncnc32)[C@@H]1O,5.03% (active)
11,CC(=O)[C@@H]1CC[C@]2(C(=O)O)CC[C@]3(C)[C@H](CC[C@@H]4[C@@]5(C)Cc6c([nH]c7ccccc67)C(C)(C)[C@@H]5CC[C@]43C)[C@@H]12,37.8% (inactive)
12,CC[C@]12C=CCN3CC[C@@]4(c5cc(NC(=O)CCC(=O)O[C@H]6CC[C@H]7[C@@H]8CC[C@H]9CC(=O)CC[C@]9(C)[C@H]8CC[C@]67C)c(OC)cc5N(C)[C@H]4[C@@](O)(C(=O)OC)[C@@H]1OC(C)=O)[C@@H]32,41.7% (inactive)
13,CCCCCOC(=O)c1ccccc1O,99.9% (inactive)
14,O=C1CCC23OC(c4ccccc4N12)C(O)C(O)C3O (centres undefined),90.4% (inactive)
15,N#Cc1c(NC(=O)c2cccs2)[n+]([O-])c2cc(C(F)(F)F)ccc2[n+]1[O-],87.7% (inactive)
16,Cc1[nH]c2ncnc(Oc3ccc(NC(=O)Nc4ccc(Cl)c(C(F)(F)F)c4)cc3)c2c1C,26.6% (inactive)
17,c1cc(CNC23CC4CC(CC(C4)C2)C3)cc(C[N+](Cc2cccc(CNC34CC5CC(CC(C5)C3)C4)c2)(Cc2cccc(CNC34CC5CC(CC(C5)C3)C4)c2)Cc2cccc(CNC34CC5CC(CC(C5)C3)C4)c2)c1 (centres undefined),4.99% [42 µM] (active)
18,C[C@H]1[C@H](C)CC[C@]2(C(=O)OCCCC[P+](c3ccccc3)(c3ccccc3)c3ccccc3)CC[C@]3(C)C(=CC[C@@H]4[C@@]5(C)CC[C@H](OC(=O)C(Cl)Cl)C(C)(C)[C@@H]5CC[C@]43C)[C@H]12,-57.4% (active)
19,O=C(Nc1nc(-c2ccccc2)cs1)c1cc(-c2ccc(Br)cc2)nc2ccccc12,24.3% (inactive)
